A selection: hits, their analogues and other compounds. The true share with any hit is near 1.6%.
KCNQ2 pot: potentiators of rat KCNQ2 potassium channel. O88943. CHO-K1 KCNQ2, FluxOR thallium flux fluorescence; hits give high values. B-score at 10 µM. actives 0.54% (n = 310,000);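 active = fluorescence ratio B-score at least 3 SD of library B-scores, with initial fluorescence B-score within 3 of them, cut at about 5.3 in these data; same plate scores as AID 2156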;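 note: B-score of peak minus minimum over baseline fluorescence ratio after K+ and Tl+ stimulus; positive B-score means potentiation of KCNQ2 with more thallium influx and brighter signal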
Target sequence (O88943 whole entry, looked up): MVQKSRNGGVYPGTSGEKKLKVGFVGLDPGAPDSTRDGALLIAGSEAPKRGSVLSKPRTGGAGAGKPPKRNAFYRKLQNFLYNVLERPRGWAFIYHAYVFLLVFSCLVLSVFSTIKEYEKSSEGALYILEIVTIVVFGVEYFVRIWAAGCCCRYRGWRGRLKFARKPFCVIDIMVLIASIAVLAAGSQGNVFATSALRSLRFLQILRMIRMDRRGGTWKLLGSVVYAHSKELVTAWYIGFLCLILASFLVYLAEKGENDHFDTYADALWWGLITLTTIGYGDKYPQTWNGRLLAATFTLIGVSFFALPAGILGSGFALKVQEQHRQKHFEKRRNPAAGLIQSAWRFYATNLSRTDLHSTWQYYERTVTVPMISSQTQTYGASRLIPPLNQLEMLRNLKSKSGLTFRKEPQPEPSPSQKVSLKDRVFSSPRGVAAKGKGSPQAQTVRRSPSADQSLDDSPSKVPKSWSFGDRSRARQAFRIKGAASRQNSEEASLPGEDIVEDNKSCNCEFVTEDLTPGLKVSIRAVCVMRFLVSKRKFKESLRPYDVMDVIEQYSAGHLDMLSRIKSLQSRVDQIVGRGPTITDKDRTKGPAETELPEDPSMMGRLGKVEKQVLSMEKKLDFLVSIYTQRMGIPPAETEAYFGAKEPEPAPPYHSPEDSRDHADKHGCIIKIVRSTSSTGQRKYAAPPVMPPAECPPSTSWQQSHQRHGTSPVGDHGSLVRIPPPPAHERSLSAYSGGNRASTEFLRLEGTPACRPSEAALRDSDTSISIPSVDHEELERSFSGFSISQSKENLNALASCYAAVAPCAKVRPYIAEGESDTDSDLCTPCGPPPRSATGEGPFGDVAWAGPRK
KCNQ2 block: blocks the rat KCNQ2 potassium channel. actives 1.1% (n = 310,000). O88943. AID 2156. CHO-K1 KCNQ2, FluxOR thallium flux, 20 min; hits give low values. B-score at 10 µM;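 active = fluorescence ratio B-score at most minus 3 library SDs, with starting brightness B-score within 2 library SDs, cut at about -5.5 in these data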
* marks the source's active call; other numbers are inactive results.

`CCOC(=O)c1cnc2c(C)c(C)ccc2c1Nc1ccc(S(=O)(=O)Nc2ncccn2)cc1` gave KCNQ2 block inactive.
COc1ccc(C(CNC(=O)COc2ccc(Cl)c(C)c2)N2CCCCC2)cc1 (stereo not drawn) was read as KCNQ2 pot -5.9 and KCNQ2 block -5.9*.
`O=C(O)Cn1c(=O)c2c3c(sc2n(Cc2ccccc2)c1=O)CCCC3` gave KCNQ2 block inactive.
For COCc1cc(C)nc(SCC(=O)Nc2cc(C(F)(F)F)ccc2N2CCOCC2)c1C#N the results were KCNQ2 pot -5.6 and KCNQ2 block -5.6*.
COc1ccc(CCC(=O)Nc2ccccc2C(F)(F)F)cc1 was read as KCNQ2 block inactive.
Screening CC(C)(C)OC(=O)NCCCCCc1nnc(SCc2cccc(F)c2)o1 returned KCNQ2 block inactive.
`CCc1cc(C(=O)N(C)CC(=O)N(CC(C)C)c2c(N)n(CC(C)C)c(=O)[nH]c2=O)sc1C` gave KCNQ2 pot 1 and KCNQ2 block inactive.
For CC(C)c1nc(CNC(=O)CCc2nnc(-c3ccsc3)o2)cs1 the results were KCNQ2 pot 1.4 and KCNQ2 block inactive.
For Cc1ccccc1C(=O)N(C)Cc1ccccc1 the results were KCNQ2 block inactive.
For COc1cccc(Oc2nc(-c3ccncc3)nc3ccccc23)c1 the results were KCNQ2 block inactive.
CC(=O)[C@@]1(O)CC[C@H]2[C@@H]3CCC4=CC(=O)CC[C@]4(C)[C@H]3CC[C@@]21C was read as KCNQ2 pot 0.03 and KCNQ2 block inactive.
`CCC(C)c1ccc(NC(=S)NC2CCN(Cc3ccccc3)CC2)cc1` (stereo not drawn) gave KCNQ2 block inactive.
Screening Cc1ccc(S(=O)(=O)NC(=O)COc2cc(C)ccc2C(C)C)cc1 returned KCNQ2 pot 0.2 and KCNQ2 block inactive.
For COC(=O)c1ccc(-c2ccc(/C=N/NC(=O)Cc3nnc(N)s3)o2)cc1 the results were KCNQ2 pot 0.12 and KCNQ2 block inactive.
Screening O=C(Cc1coc2cc3c(cc12)CCC3)NC1CCCCCCC1 returned KCNQ2 pot 12* and KCNQ2 block inactive.
For O=S(=O)(c1ccc(Cl)cc1)N1CCCC1c1nc(-c2ccc(Cl)cc2)no1 (stereo not drawn) the results were KCNQ2 block inactive.
`CC(C)OC(=O)/C(=C\c1ccccc1)NC(=O)c1ccccc1` gave KCNQ2 pot -5.6 and KCNQ2 block -5.6*.
Screening Cc1nn2c(N3CCOCC3)cc(C(C)C)nc2c1-c1ccccc1 returned KCNQ2 block inactive.
`CC(C)(C)C1CCC2(CC1)CC(=O)c1ccccc1O2` (stereo not drawn) gave KCNQ2 block inactive.
For N#C/C(=C\c1cc(Br)ccc1F)C(=O)NC1CC1 the results were KCNQ2 pot -6.1 and KCNQ2 block -6.1*.
`CC(C)N(C(=O)CSc1nc2ccccc2n1Cc1ccccc1)C(C)C` gave KCNQ2 block inactive.
Screening COc1ccc(C(=O)OCCc2sc[n+](CC(=O)c3ccccc3)c2C)cc1 returned KCNQ2 pot 1.5 and KCNQ2 block inactive.
`CCC(=Nc1ccccc1OC)C1=C(O)CC(c2ccccc2)CC1=O` (stereo not drawn) gave KCNQ2 pot -5.8 and KCNQ2 block -5.8*.
For CC1CN(c2nc3ccccc3nc2C(C#N)C(=O)OC2CCCCC2)CC(C)O1 (stereo not drawn) the results were KCNQ2 pot -5.9 and KCNQ2 block -5.9*.
Cc1ccc(NC(=O)NCC2CCN(Cc3cccc(Cl)c3)CC2)c(Cl)c1 was read as KCNQ2 pot 6.5* and KCNQ2 block inactive.
Screening COc1cccc(CNc2ccc(S(N)(=O)=O)cc2)c1OCc1ccccc1F returned KCNQ2 pot 9.3* and KCNQ2 block inactive.
`CC(C)C[C@H](NC(=O)c1[nH]cnc1C(=O)Nc1ccccc1)C(=O)OC(C)(C)C` gave KCNQ2 block inactive.
`CN(C)c1ccc(/C=N/N2C(=S)SC(C)(C)C2N(O)C(=O)Nc2ccc([N+](=O)[O-])cc2)cc1` (stereo not drawn) gave KCNQ2 pot -6.8 and KCNQ2 block -6.8*.
Screening Cc1cc(-c2n[nH]c(=S)n2/N=C/C(Cl)=C/c2ccccc2)n[nH]1 returned KCNQ2 block inactive.
For Cc1cccc(C)c1NC(=O)CN(C)C(=O)c1ccccc1C(=O)N(C)Cc1ccccc1 the results were KCNQ2 pot -6.6 and KCNQ2 block -6.6*.
For O=C(Nc1ccccc1)N1CCCC(CNS(=O)(=O)Cc2ccccc2)C1 (stereo not drawn) the results were KCNQ2 block inactive.
For Cn1c(SCc2ccccc2C#N)nc2ccccc2c1=O the results were KCNQ2 block inactive.
`Cn1c(=O)c([N+](=O)[O-])c(-n2ccnc2)c2ccccc21` gave KCNQ2 pot -6 and KCNQ2 block -6*.

Assay outcomes as filed in PubChem BioAssay.
